The record followed here is PubChem BioAssay (NCATS).

A short description of experiment [1]: BET inhibitor-based combinations targeting novel dependencies in MECOM-rearranged (r) AML: SET-2 cell line (AID 2202231). Further: nearly all actives have a fitted effect of over 35% in size.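 On viability: plate controls were DMSO treated cells for no effect and wells without cells for full effect.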 Conditions: SET-2 AML cells viability, CellTiter-Glo luminescence, 48 h; viability: stronger effect = lower value, concentration not given here. Summed up:
(§1)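 Viability of cells (500 per well) is scored by luminescent CellTiter-Glo at 48 hr post-dosing. Eleven-point titrations are normalized to DMSO and empty controls and reduced to AUC values.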
In general terms: ATP-based viability assays read luminescence as a measure of living cells.

The nature of experiment [2]: BET inhibitor-based combinations targeting novel dependencies in MECOM-rearranged (r) AML: OCI-AML3 cell line (AID 2202232). Further: nearly all actives have a fitted effect of over 35% in size.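 On viability (% of control): series mostly up to about 46 µM; plate controls were DMSO vehicle wells for no effect and wells without cells for full effect.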 The settings on record: Potency: OCI-AML3 viability. In outline:
as §1

Experiment [3] in a line: BET inhibitor-based combinations targeting novel dependencies in MECOM-rearranged (r) AML: MV-4-11 cell line (AID 2202233). Further: nearly all actives have a fitted effect of over 45% in size.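 On viability, % of control: plate controls were DMSO for no effect and blank wells for full effect.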 In outline:
(§2)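 Using pin-tool transfer, drugs were added in 11 doses to cells (500/well), incubated 48 hr, and assessed with CellTiter-Glo. Z-AUC is a mean-centring transformation applied separately to each screened line.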

A short description of experiment [4]: BET inhibitor-based combinations targeting novel dependencies in MECOM-rearranged (r) AML: HNT-34 cell line (AID 2202234). Further: nearly all actives have a fitted effect of over 35% in size.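 On viability (% of control): plate controls were vehicle wells for no effect and cell-free wells for full effect.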 In outline: as §2
The nature of experiment [5]: BET inhibitor-based combinations targeting novel dependencies in MECOM-rearranged (r) AML: UCSD-AML1 cell line (AID 2202235). Further: nearly all actives have a fitted effect of over 40% in size.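 On viability (% of control): series mostly up to about 46 µM; plate controls were DMSO vehicle wells for no effect and blank wells for full effect.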 Summed up: as §2
Experiment [6] in a line: BET inhibitor-based combinations targeting novel dependencies in MECOM-rearranged (r) AML: AML-191 cell line (AID 2202236; further: nearly all actives have a fitted effect of over 35% in size;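 on viability (% of control): plate controls were vehicle wells for no effect and wells without cells for full effect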). Summed up: as §1
Experiment [7] can be described thus: BET inhibitor-based combinations targeting novel dependencies in MECOM-rearranged (r) AML: AML-194 cell line (AID 2202237; further: nearly all actives have a fitted effect of over 40% in size;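 on viability (% of control): plate controls were vehicle wells for no effect and wells without cells for full effect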). Summed up: as §1

Results filed as inconclusive are left out. A number with no mark means an inactive call. Activity calls are given as the source filed them. The call rests on the fitted dose curve; in most records, active means well fitted curve in the direction sought with a large enough effect; inconclusive means small, poorly fitted or top-dose-only effect, or another doubt; inactive means no such curve, though single readings can be large; an effect the other way counts as inactive or inconclusive.
Potency means the concentration at half of the fitted maximal effect.

With `CCCc1cc(C(=O)N[C@H](Cc2ccc(-c3cccc(OC(F)(F)F)c3)nc2)C(=O)N[C@@H]2CCNC2)sc1C`, the Potency in experiment [1] was 20.9 µM (active); in experiment [2], 20.9 µM (active); in experiment [3] it was 9.34 µM (active); in experiment [4] it was 11.8 µM (active); in experiment [5] it was 10.5 µM (active); in experiment [6], 16.6 µM (active). The Potency in experiment [7] was 14.8 µM (active).
For `CC[C@@]1(O)C(=O)OCc2c1cc1n(c2=O)Cc2c-1nc1cc(F)c(C)c3c1c2[C@@H](N)CC3`, the Potency in experiment [1] was 0.0037 µM (active); in experiment [2], 0.0053 µM (active); in experiment [3], 0.0042 µM (active); in experiment [4] it was 0.003 µM (active); in experiment [5] it was 0.0042 µM (active); in experiment [6], 0.0083 µM (active). For the same compound, in experiment [7], the Potency is 0.0037 µM (active).
For the compound `CCC(C(=O)O)C1CCC(C)C(C(C)C(O)C(C)C(=O)C(CC)C2OC3(C=CC(O)[C@@]4(CC[C@](C)(C5CC[C@@](O)(CC)C(C)O5)O4)O3)C(C)CC2C)O1` (stereo partly specified), the Potency in experiment [1] is 5.25 µM (active); in experiment [2], 1.48 µM (active); in experiment [3] it was 1.66 µM (active); in experiment [4], 0.525 µM (active); in experiment [5], 13.2 µM (active); in experiment [6], 2.35 µM (active). In experiment [7], the Potency is 1.18 µM (active).
For orientation: viability means a read-out of living cells in per cent, often relative to untreated cells. Turning to `CN(C)C(=O)COC(=O)Cc1ccc(OC(=O)c2ccc(N=C(N)N)cc2)cc1`, in experiment [1], the viability was 115%. The Potency result in experiment [2], in experiment [3], in experiment [4], in experiment [5], in experiment [6] and in experiment [7] was “inactive” in each case.
On to `C=C1C(=O)O[C@@H]2[C@H]3O[C@]3(C)CC/C=C(\C)CC[C@@H]12`, for which the Potency in experiment [1] was 11.8 µM (active); in experiment [2] it was 6.61 µM (active); in experiment [3], 5.25 µM (active); in experiment [4] it was 7.42 µM (active); in experiment [5] it was 10.5 µM (active); in experiment [6] it was 9.34 µM (active). The Potency in experiment [7] was 11.8 µM (active).
On to `C/C=C1\NC(=O)[C@H]2CSSCC/C=C\[C@H](CC(=O)N[C@H](C(C)C)C(=O)N2)OC(=O)[C@H](C(C)C)NC1=O`, for which the Potency in experiment [1] was 0.0295 µM (active); in experiment [2], 0.0105 µM (active); in experiment [3] it was 0.0118 µM (active); in experiment [4], 0.0083 µM (active); in experiment [5], 0.0105 µM (active); in experiment [6], 0.0148 µM (active). Further, the Potency in experiment [7] is 0.0235 µM (active).
Turning to `CCc1c(C(=O)NNC(=O)[C@@H](O)c2cc(F)cc(F)c2)ccc(O)c1C`, the viability in experiment [1] was 97.8%. The Potency entry in experiment [2], in experiment [3], in experiment [4], in experiment [6] and in experiment [7] was “inactive” throughout. In experiment [5], the Potency was 7.42 µM (active).
With `O=c1c(-c2ccc(O)cc2)coc2c([C@@H]3O[C@H](CO)[C@@H](O)[C@H](O)[C@H]3O)c(O)ccc12`, the viability in experiment [1] is 113%. The Potency entry in experiment [2], in experiment [3], in experiment [4], in experiment [5] and in experiment [7] was “inactive” throughout.
`CC(C)(O)c1coc(S(=O)(=O)NC(=O)Nc2c3c(cc4c2CCC4)CCC3)c1`: the viability in experiment [1] is 126%. Moreover, the Potency entry in experiment [2], in experiment [3], in experiment [4], in experiment [5], in experiment [6] and in experiment [7] was “inactive” in each case.
In the case of `O=c1cc(O)c(Cl)c[nH]1`, in experiment [1], the viability was 115%. The Potency result in experiment [2], in experiment [3], in experiment [4], in experiment [5] and in experiment [7] was “inactive” each time.
As for `CC[C@@H](Oc1cccc(CN(CCCOc2ccc(OC)cc2)c2nc3ccccc3o2)c1)C(=O)O`, in experiment [1], the viability was 110%. The Potency entry in experiment [2], in experiment [3], in experiment [4], in experiment [5], in experiment [6] and in experiment [7] was “inactive” throughout.
In the case of `Cc1cnc(NC(=O)Nc2cc(Br)c(C)cc2OC[C@@H]2CNCCO2)cn1`, the Potency in experiment [1] was 4.17 µM (active); in experiment [2], 3.72 µM (active); in experiment [3], 2.09 µM (active); in experiment [4], 9.34 µM (active); in experiment [5] it was 1.48 µM (active); in experiment [6], 2.95 µM (active). The Potency in experiment [7] is 4.17 µM (active).
For the compound `Cc1ccc(Sc2ccccc2N2CCNCC2)c(C)c1`, the Potency was 18.6 µM (active) in experiment [1]; 20.9 µM (active) in experiment [2]; 20.9 µM (active) in experiment [3]; 16.6 µM (active) in experiment [4]; 16.6 µM (active) in experiment [5]; 18.6 µM (active) in experiment [6]. In addition, in experiment [7], the Potency was 11.8 µM (active).
Consider `COc1ccc(S(=O)(=O)N[C@@H](CNc2nc(C)nc(N3CCC(c4ccc5c(n4)NCCC5)CC3)c2C)C(=O)O)cc1`, for which the viability in experiment [1] was 111%. The Potency result in experiment [2], in experiment [3], in experiment [4], in experiment [5], in experiment [6] and in experiment [7] was “inactive” each time.
As for `C[C@H]1O[C@H](O[C@H]2[C@H](O)[C@@H](O)[C@@H](O[C@H]3[C@H](O)[C@@H](O)C(O)O[C@@H]3CO)O[C@@H]2CO)[C@H](O)[C@@H](O)[C@@H]1N[C@H]1C=C(CO)[C@@H](O)[C@H](O)[C@H]1O` (stereo partly specified), in experiment [1], the viability was 101%. In addition, the Potency entry in experiment [2], in experiment [3], in experiment [4], in experiment [5] and in experiment [7] was “inactive” throughout.
With `CCOC(=O)CCNc1cc(N2CCc3ccccc3CC2)nc(-c2ccccn2)n1`, the Potency in experiment [1] is 3.72 µM (active); in experiment [2], 14.8 µM (active); in experiment [3] it was 8.33 µM (active); in experiment [4], 2.35 µM (active); in experiment [5], 3.32 µM (active); in experiment [6], 2.95 µM (active). Moreover, the Potency in experiment [7] is 2.95 µM (active).
Consider `CC(C)(S)[C@@H](N)C(=O)O`, for which the viability in experiment [1] was 116%. Also, the viability (% of control) in experiment [2] is 118% [at 5.12 µM]; in experiment [4], 108% [at 5.12 µM]; in experiment [5] it was 112% [at 5.12 µM]; in experiment [6] it was 111% [at 5.12 µM]; in experiment [7], 114% [at 5.12 µM]. In experiment [3], the viability, % of control is 125% [at 5.12 µM].
